Assay [1] in a line: NCATS anti-infectives library activity on HEK293 viability as a counter-qHTS vs the C. elegans viability qHTS (AID 1745854).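 Further: HEK293 cells exposed to compounds for 24 hr before the viability read; on the % scale 0 is the no-effect control and ±100 the full control effect.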 The method, boiled down: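 Compound titrations (final up to 41.7 uM) were incubated with HEK293 cells for 24 hr at 37C under 5% CO2. Viable cells were quantified with CellTiter-Glo after 10 min at ambient temperature.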
Background: qHTS replaces the single test concentration by a dilution series.

Assay [2] concerns the target Glutathione peroxidase 1 (Homo sapiens) (UniProt P07203). The experiment in a line: Primary qHTS Assay for Inhibitors of Recombinant Selenoprotein Glutathione Peroxidase 1 (GPX1) (AID 1845191). Further: nearly all actives have a fitted effect of over 65% in size. The method, boiled down:
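GPX1 10 nM, GR 100 nM, GSH 1 mM, NADPH 0.5 mM, CHP 0.5 mM (final). 30-min cpd preincubation, RT. Ex340/Em450 read t=0, t=15 min.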

Assay [3] is described as follows: Viability counterscreen for antagonist of constitutive androstane receptor (CAR) against the NCATS DSHEA and TCM libraries (AID 1794837).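 Further: compound exposure lasted 24 h before viability reading; 0% is about no effect.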 A digest of the protocol: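 HepG2-CYP2B6-hCAR cells (2,500/well) were allowed to attach for 5 h, then exposed to compounds with 48 uM CITCO for 24 h at 37C. Viability was read by CellTiter-Fluor fluorescence after 1 h.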
A short description of assay [4]: Viability counterscreen for agonist of constitutive androstane receptor (CAR) against the NCATS DSHEA and TCM libraries (AID 1794838). Further: 0% is about no effect. The method, boiled down: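 HepG2-CYP2B6-hCAR cells (2,500/well) attached 5 h, then got compounds plus 0.75 uM PK11195 final. After 24 h at 37C, viability read by CellTiter-Fluor fluorescence (Ex/Em 405/540 nm).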
In general terms: A counterscreen serves to expose hits that act by an unwanted route or on another target.

Assay [5] addresses Nuclear receptor subfamily 1 group I member 3 (Homo sapiens) (UniProt Q14994). Briefly: Primary qHTS for agonist of constitutive androstane receptor (CAR) against the NCATS DSHEA and TCM libraries (AID 1794839).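 Further: HepG2 cells expressing human CAR with a CYP2B6 reporter plus PK11195 antagonist; 0% is about no effect.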 The method, boiled down:
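HepG2-CYP2B6-hCAR cells (2,500/well) were attached for 5 h, then treated for 24 h at 37 °C with compounds plus 0.75 µM PK11195. Luciferase luminescence (ONE-Glo) was read, with CellTiter-Fluor viability (Ex/Em 405/540 nm).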

Assay [6] is described as follows: HepG2 viability counterscreen (readout 2: ATP content) against the NCATS DSHEA and TCM libraries (AID 1794840).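 Further: HepG2 cells exposed to substances for about 24 h; 0% is about no effect.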 A digest of the protocol:
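HepG2 cells (1,000 cells/well) attached ~4 h, then treated ~24 h at 37C with substances. Protease activity read by GF-AFC (25 uM final, 30 min, Ex/Em 380/510 nm); ATP content then by CellTiter-Glo luminescence.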

Assay [7] has as its target Cytochrome P450 2D6 (Homo sapiens) (UniProt P10635). Briefly: qHTS for inhibitors of CYP2D6 against the NCATS DSHEA and TCM libraries (AID 1919972). Further: on the % scale 0 is the no-effect control and ±100 the full control effect. A digest of the protocol:
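qHTS, concentration–response format with most substances from 19.5 nM. CYP2D6 + pro-luciferin substrate, 15 min with compound, then 1x NADPH regen, 30–45 min RT dark. Glo detection 30 min, luminescence. Quinidine control.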

The target of assay [8] is Cytochrome P450 2C9 (Homo sapiens) (UniProt P11712). The experiment in a line: qHTS for inhibitors of CYP2C9 against the NCATS DSHEA and TCM libraries (AID 1919973). Further: potency means the concentration at half of the fitted maximal effect. The method, boiled down: (§1)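 Isoform-specific enzyme and substrate levels; enzyme-free wells as background. Reaction: 1x NADPH regenerating system, 30-45 min, room temperature, shielded from light; luminescent detection reagent added, 30 min.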
Sequence of Cytochrome P450 2C9 (Homo sapiens) (P11712 whole entry, looked up, canonical isoform): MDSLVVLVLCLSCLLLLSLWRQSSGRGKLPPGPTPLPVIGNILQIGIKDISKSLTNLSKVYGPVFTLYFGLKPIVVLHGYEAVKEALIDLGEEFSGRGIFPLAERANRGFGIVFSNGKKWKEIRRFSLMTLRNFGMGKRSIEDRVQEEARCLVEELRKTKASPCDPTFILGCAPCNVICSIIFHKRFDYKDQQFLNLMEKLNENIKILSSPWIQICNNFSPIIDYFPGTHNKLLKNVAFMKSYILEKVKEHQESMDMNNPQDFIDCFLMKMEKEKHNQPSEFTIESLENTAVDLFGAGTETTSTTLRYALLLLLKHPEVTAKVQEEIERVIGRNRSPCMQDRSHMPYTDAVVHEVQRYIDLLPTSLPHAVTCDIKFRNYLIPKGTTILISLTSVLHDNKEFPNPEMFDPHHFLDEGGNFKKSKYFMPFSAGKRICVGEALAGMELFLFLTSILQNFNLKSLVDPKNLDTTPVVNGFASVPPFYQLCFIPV

Assay [9] deals with Cytochrome P450 2C19 (Homo sapiens) (UniProt P33261). Briefly: qHTS for inhibitors of CYP2C19 against the NCATS DSHEA and TCM libraries (AID 1919974).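 Further: luminescence from luciferin released by CYP2C19 oxidation of a pro-luciferin substrate; on the % scale 0 is the no-effect control and ±100 the full control effect.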 The method, boiled down:
as §1

Assay [10] deals with Cytochrome P450 1A2 (Homo sapiens) (UniProt P05177). The experiment in a line: qHTS for inhibitors of CYPIA2 against the NCATS DSHEA and TCM libraries (AID 1919976).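 Further: light from luciferin formed by CYP1A2 from a pro-luciferin substrate; series mostly up to about 37 µM; on the % scale 0 is the no-effect control and ±100 the full control effect.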 A digest of the protocol:
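Furafylline served as the plate control. Compounds met CYP1A2 and pro-luciferin substrate 15 min before NADPH regeneration solution (1x) was added; after 30-45 min at RT, P450-Glo reagent was added for 30 min and luminescence was measured.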

The nature of assay [11]: qHTS Counterscreen for compound interference against the NCATS DSHEA and TCM libraries (AID 1919978). Further: % of control where 0% means no effect. The note with it: firefly luciferase detection reagent interference, luminescence. A digest of the protocol:
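D-luciferin (1 uM final) or 100 mM potassium phosphate buffer alone was preincubated 15 min at RT with compounds (19.5 nM to 39.8 uM final). Luciferin detection reagent was then added and luminescence read after 30 min at RT.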

Assay [12] in a line: Dual reporter qHTS for agonist of Pregnane X Receptor (hPXR) against the NCATS DSHEA and TCM libraries: Fluorescence readout (AID 1920058). Further: 0% is about no effect. A digest of the protocol:
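In this qHTS counter-read, reporter-bearing HepG2 cells in charcoal-stripped serum received substances for approximately 24 h before viability was assessed fluorometrically with CellTiter-Fluor.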

In assay [13] the target is Nuclear receptor subfamily 1 group I member 2 (Homo sapiens) (UniProt O75469). Briefly: Dual reporter qHTS for agonist of Pregnane X Receptor (hPXR) against the NCATS DSHEA and TCM libraries: Luminescence readout (AID 1920059). Further: 0% is about no effect. The method, boiled down:
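hPXR-LucHepG2 cells in phenol red-free DMEM with 5% charcoal-stripped FBS, 2000 cells/well, attached 5 h, then exposed 24 h at 37C to compounds; rifampicin as positive agonist control (2.8 nM–92 uM). Luciferase luminescence read.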

Assay [14] has the same target. The experiment in a line: Dual reporter qHTS for antagonist of Pregnane X Receptor (hPXR) against the NCATS DSHEA and TCM libraries: Luminescence Readout (AID 1920060).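 Further: HepG2 cells carrying hPXR luciferase reporter stimulated with rifampicin at 2 µM; 0% is about no effect.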 A digest of the protocol:
(§2)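 hPXR-Luc HepG2 cells exposed 24 h at 37 C to compounds with 2 uM rifampicin in antagonist mode; luciferase luminescence measured by ONE-Glo, with CellTiter-Fluor viability read beforehand.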

Assay [15] can be described thus: Dual reporter qHTS for antagonist of Pregnane X Receptor (hPXR) against the NCATS DSHEA and TCM libraries: Fluorescence Readout (AID 1920061). Further: 0% is about no effect. A digest of the protocol: as §2

Unmarked numbers belong to inactive results. Results filed as inconclusive are left out. Active and inactive are the calls of the source. The call rests on the fitted dose curve; in most records, active means well fitted curve in the direction sought with a large enough effect; inconclusive means small, poorly fitted or top-dose-only effect, or another doubt; inactive means no such curve, though single readings can be large; an effect the other way counts as inactive or inconclusive.

Sequence of Nuclear receptor subfamily 1 group I member 2 (Homo sapiens) (O75469 whole entry, looked up): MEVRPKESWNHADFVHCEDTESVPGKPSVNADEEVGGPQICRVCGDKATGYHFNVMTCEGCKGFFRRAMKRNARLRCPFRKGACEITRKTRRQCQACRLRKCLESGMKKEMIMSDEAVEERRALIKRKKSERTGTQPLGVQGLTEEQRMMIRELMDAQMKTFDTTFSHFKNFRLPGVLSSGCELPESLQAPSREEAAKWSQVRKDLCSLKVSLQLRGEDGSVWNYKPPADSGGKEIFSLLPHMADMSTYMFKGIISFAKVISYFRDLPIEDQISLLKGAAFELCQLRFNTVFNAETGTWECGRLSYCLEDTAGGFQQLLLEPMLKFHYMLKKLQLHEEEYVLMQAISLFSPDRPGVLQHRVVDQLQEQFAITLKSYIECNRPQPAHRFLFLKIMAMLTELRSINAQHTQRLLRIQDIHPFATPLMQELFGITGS
Sequence of Cytochrome P450 2C19 (Homo sapiens) (P33261 whole entry, looked up): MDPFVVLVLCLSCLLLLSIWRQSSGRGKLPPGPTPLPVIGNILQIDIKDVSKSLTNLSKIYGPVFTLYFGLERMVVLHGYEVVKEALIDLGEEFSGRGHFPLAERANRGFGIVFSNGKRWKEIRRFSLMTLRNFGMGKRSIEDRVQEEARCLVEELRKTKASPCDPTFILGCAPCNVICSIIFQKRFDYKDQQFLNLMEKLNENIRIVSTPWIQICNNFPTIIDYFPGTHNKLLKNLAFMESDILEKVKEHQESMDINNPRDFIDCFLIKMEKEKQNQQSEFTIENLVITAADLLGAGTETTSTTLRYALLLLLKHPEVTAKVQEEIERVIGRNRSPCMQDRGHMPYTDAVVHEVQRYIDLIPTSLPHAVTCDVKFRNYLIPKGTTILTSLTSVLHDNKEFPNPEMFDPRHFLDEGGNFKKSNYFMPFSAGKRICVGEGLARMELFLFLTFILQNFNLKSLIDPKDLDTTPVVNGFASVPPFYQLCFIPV
Sequence of Glutathione peroxidase 1 (Homo sapiens) (P07203 whole entry, looked up): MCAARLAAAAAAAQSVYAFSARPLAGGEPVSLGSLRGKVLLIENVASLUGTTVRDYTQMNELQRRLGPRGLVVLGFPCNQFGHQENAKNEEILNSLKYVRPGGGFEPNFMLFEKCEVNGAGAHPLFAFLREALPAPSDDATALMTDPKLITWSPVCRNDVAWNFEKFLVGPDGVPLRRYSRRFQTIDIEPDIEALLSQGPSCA
Sequence of Nuclear receptor subfamily 1 group I member 3 (Homo sapiens) (Q14994 whole entry, looked up): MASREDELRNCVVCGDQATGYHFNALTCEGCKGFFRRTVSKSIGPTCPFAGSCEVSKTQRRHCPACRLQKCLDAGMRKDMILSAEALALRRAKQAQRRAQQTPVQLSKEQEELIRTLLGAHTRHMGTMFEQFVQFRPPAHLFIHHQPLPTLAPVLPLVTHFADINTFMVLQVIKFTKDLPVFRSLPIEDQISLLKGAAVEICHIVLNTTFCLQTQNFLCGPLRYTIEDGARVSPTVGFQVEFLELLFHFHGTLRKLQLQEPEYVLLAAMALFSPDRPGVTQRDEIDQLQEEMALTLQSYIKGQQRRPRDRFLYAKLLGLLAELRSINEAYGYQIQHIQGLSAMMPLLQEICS
Sequence of Cytochrome P450 1A2 (Homo sapiens) (P05177 whole entry, looked up): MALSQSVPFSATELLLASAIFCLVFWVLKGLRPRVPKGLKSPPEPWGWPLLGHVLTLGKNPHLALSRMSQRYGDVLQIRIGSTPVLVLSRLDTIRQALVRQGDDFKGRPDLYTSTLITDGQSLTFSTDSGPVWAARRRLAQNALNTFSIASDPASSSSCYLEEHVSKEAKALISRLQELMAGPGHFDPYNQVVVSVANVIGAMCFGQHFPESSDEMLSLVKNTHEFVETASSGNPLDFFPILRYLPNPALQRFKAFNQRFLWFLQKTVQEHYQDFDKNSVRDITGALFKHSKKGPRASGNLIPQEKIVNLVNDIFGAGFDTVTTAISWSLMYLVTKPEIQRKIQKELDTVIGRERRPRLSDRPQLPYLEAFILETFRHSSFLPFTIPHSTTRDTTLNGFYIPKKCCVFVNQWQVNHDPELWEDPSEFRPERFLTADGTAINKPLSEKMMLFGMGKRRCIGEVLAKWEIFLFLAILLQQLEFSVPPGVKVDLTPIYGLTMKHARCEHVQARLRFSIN
Sequence of Cytochrome P450 2D6 (Homo sapiens) (P10635 whole entry, looked up): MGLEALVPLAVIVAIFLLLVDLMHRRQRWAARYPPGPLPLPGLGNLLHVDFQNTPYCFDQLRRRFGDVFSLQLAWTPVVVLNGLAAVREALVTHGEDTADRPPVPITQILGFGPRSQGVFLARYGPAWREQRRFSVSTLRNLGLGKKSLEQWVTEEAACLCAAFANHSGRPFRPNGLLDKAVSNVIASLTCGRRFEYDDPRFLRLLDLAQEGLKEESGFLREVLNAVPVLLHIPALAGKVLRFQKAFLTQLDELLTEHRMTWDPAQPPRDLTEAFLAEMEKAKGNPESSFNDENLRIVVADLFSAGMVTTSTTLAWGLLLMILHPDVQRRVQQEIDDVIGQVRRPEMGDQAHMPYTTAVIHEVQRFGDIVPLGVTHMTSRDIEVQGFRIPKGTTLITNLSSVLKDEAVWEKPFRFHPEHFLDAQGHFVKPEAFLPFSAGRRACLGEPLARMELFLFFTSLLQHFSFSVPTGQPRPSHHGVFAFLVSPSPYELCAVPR

With `COC[C@H]1C[C@@H](c2ncc(-c3ccc4c(c3)COc3cc5c(ccc6[nH]c([C@@H]7CC[C@H](C)N7C(=O)[C@@H](NC(=O)OC)C(C)C)nc65)cc3-4)[nH]2)N(C(=O)[C@H](NC(=O)OC)c2ccccc2)C1`, the Potency result in assay [1] and in assay [2] was “inactive” in each case.

For `O=C(/C=C/c1ccc(O)c2c1[C@H](C(=O)O)[C@@H](c1ccc(O)c(O)c1)O2)O[C@H](Cc1ccc(O)c(O)c1)C(=O)O`, the Potency result in [1], in [5], in assay [7], in assay [9], in [10] and in assay [13] was “inactive” throughout. In addition, the call in assay [3], in [4], in [6], in [12], in [14] and in [15] was inactive. Also, the Potency in assay [8] is 14.1 µM (active). Also, the max response in assay [11] is -1.18%.
